Assay outcomes: PubChem, National Center for Advancing Translational Sciences (NCATS)
This is a sample that favours compounds with a hit; in the whole collection about 5.9% have one here.
ATXN2 expr inh = Primary qHTS for Inhibitors of ATXN expression. HEK-293 ATXN2-luciferase reporter, luminescence, 24 h. Potency, µM (highest dose often 57 µM), inactives show top-dose activity change, negative = inhibition, usual class: inhibitors. 360,000 tested, 0.72% active. AID 1745845, 2022; further: on the % scale 0 is the no-effect control and ±100 the full control effect; nearly all actives have a fitted effect of over 55% in size
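ATXN2-luciferase reporter cells (luciferase flanked by upstream and downstream ATXN2 gene portions) were treated 24 h at 37 °C with compounds at up to 57 uM. SteadyGlo luminescence gave expression; GF-AFC fluorescence gave viability.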
KB-V1 MDR tox = qHTS assay for MDR1-selective chemotherapeutics: Primary screen using the drug-selected MDR subline cells KB-V1 | KB-V1 MDR cells viability, CellTiter-Glo, 72 h | Potency, µM (highest dose often 46.1 µM), actives largely listed as cytotoxic | 400,000 tested, 3.4% active; further: on the % scale 0 is the no-effect control and ±100 the full control effect; nearly all actives have a fitted effect of over 60% in size
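Following 72 h at 37 degrees C with compound, KB-V1 cell viability was read by CellTiter-Glo luminescence, medium being phenol-red-free DMEM plus 10% FBS; concentration-response parameters came from normalized, curve-fitted qHTS data.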
S2 tox = Viability Counterscreen for Primary qHTS for Inhibitors of ATXN expression; S2 cells (HEK-293 line with an ATXN2-luciferase reporter) viability, CellTiter-Fluor protease fluorescence, 24 h; Potency, µM (doses to about 56.7 µM), hits mostly cytotoxic; 400,000 tested, 0.49% active; AID 651635, 2014; further: nearly all actives have a fitted effect of over 40% in size
KB-3-1 cytotox = qHTS assay for MDR1-selective chemotherapeutics: Primary screen using the parental adenocarcinoma cell KB-3-1; KB-3-1 viability, CellTiter-Glo ATP luminescence, 72 h; Potency, µM (titrated, usually from 46.1 µM), most hits filed as cytotoxic; 400,000 tested, 1.4% active; further: on the % scale 0 is the no-effect control and ±100 the full control effect; nearly all actives have a fitted effect of over 60% in size
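KB-3-1 cells, DMEM (no phenol red) + 10% FBS; compound by pin transfer, 72 h, 37 °C. Readout: CellTiter-Glo luminescence after 10 min. Data normalized, curve-fitted.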
HepG2 viability = qHTS for Inhibitors of TGF-b: Cytotox Counterscreen. Potency, µM (series often up to 46.1 µM), for inactives: at the top dose activity change, negative = cytotoxicity, usual class: cytotoxic. AID 588856, 2011. HepG2 CAGA-GFP viability, ATP luminescence, 18 h. 410,000 tested, 0.76% active
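HepG2 CAGA-GFP cells (1000/well, DMEM with 1% FBS) received compound, then TGF-beta at 500 pg/mL final, and were incubated 18 hours at 37 degrees C. Viability was read by CellTiter-Glo luminescence. Media-only wells were set as complete cell-killing and DMSO as no toxicity.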
TGFb inhibitor = qHTS for Inhibitors of TGF-b. HepG2 CAGA-GFP TGF-b/SMAD3 reporter, GFP fluorescence, 18 h; TGF-beta stimulated, 500 pg/mL final. AID 588855, 2011. 410,000 tested, 1.2% active. Potency, µM (series often up to 46.1 µM), for the others: top-dose activity, negative = inhibition, usual class: inhibitors; further: on the % scale 0 is the no-effect control and ±100 the full control effect; nearly all actives have a fitted effect of over 65% in size
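Smad-responsive CAGA-GFP expression was quantified in HEPG2 cells exposed to compounds and 500 pg/mL final TGF-beta for 18 h at 37 degrees C; unstimulated wells defined full inhibition.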
Active calls of the source: *; i = inactive; ? = inconclusive; . = not tested or not shown; ! = repeats disagree. The call rests on the fitted dose curve; in most records, active means well fitted curve in the direction sought with a large enough effect; inconclusive means small, poorly fitted or top-dose-only effect, or another doubt; inactive means no such curve, though single readings can be large; an effect the other way counts as inactive or inconclusive. Potency means the concentration at half of the fitted maximal effect.

SMILES | ATXN2 expr inh | KB-V1 MDR tox | S2 tox | KB-3-1 cytotox | HepG2 viability | TGFb inhibitor
COc1ccccc1NC(=O)CCN1CCC(C(N)=O)CC1 | -10% | ? | i | ? | -15% | 4%
Cc1ccc2c(c1)nc(SCC(O)c1ccc(Br)cc1)n2C (stereo not given) | . | . | . | . | -25% | 0%
CC(C)[C@@H]1Cc2[nH]n(C)c(=O)c2[C@H](c2ccc(Cl)cc2)O1 | 9% | i | i | i | . | .
Cc1ccc(Nc2sc(C(=O)c3ccccc3)c(N)c2S(=O)(=O)c2ccccc2)c(C)c1 | . | i | . | i | -11% | -18%
O=C(O)CSc1nnc(-c2ccccc2)c(-c2ccccc2)n1 | 0% | i | i | i | 3% | 2%
Cc1cc2c(cc1CC(=O)c1sccc1S(=O)(=O)Nc1onc(C)c1Cl)OCO2 | -4% | . | i | . | . | .
CCCCCC/C=C/c1ccc(C2C3C=CCC(C)C3C(=O)N2Cc2ccccc2)c(F)c1 (stereo not given) | . | . | . | . | -3% | 0%
CCc1ccc(N(CC)C(=O)Cn2cnc3sc(C)c(S(=O)(=O)N4CCN(c5ncccn5)CC4)c3c2=O)cc1 | 6% | i | i | i | -5% | -2%
Cc1cc(C)nc(N2CCCC(C(=O)Nc3ccc4c(c3)OCCO4)C2)n1 (stereo not given) | 6% | 7.3µM* | i | i | -1% | -2%
COc1ccc(CN2CCOc3c(O)cc(-c4cc(C)c5ccc(F)cc5n4)cc3C2)c(O)c1 | . | . | i | . | . | .
COc1ccc(OC)c(CN2CCN(C(=O)c3cccs3)CC2)c1 | 5% | 21µM* | i | i | -4% | -16%
CCOc1ccc(N(C)S(=O)(=O)c2ccc(-c3cc(C)no3)s2)cc1 | . | ? | ? | 5.8µM* | -35% | ?
COc1ccc(-n2c(-c3ccc(C)cc3)cc3c2CC(C)(C)CC3=O)cc1Cl | 8% | i | i | i | -5% | 5%
CCCNS(=O)(=O)Nc1ncnc(OCCOc2ncc(Br)cn2)c1-c1ccc(Br)cc1 | 16% | . | . | . | . | .
COc1ccc(Cl)cc1-c1cc(C(=O)N[C@H](C)c2ccccc2)[nH]n1 | -7% | i | i | i | -15% | -3%
ClC(Cl)(Cl)c1nc2ccccc2n2nncc12 | 13µM* | i | ? | ? | 20µM* | 16µM*
c1ccc(-n2ncc3c(NCCCN4CCOCC4)ncnc32)cc1 | . | i | . | i | -16% | 1%
O=C1CCc2cc(S(=O)(=O)Nc3ccc(Cl)c(Cl)c3)c(F)cc2N1 | . | ? | . | i | . | .
CCN(CC)c1ccc(NC(=O)c2cccc(F)c2)c(C)c1 | -6% | ? | i | 5.8µM* | -2% | 0%
O=C(NC(NC(=S)Nc1ccccc1Cl)C(Cl)(Cl)Cl)c1cccc(Cl)c1 (stereo not given) | ? | 21µM* | ? | ? | -45% | ?
O=C(NCc1ccccc1)C(=O)Nc1nc(C23CC4CC(CC(C4)C2)C3)cs1 | -23% | 7.3µM* | i | ? | -5% | 27%
COc1ccc(CN2C(=O)c3ccccc3C2C(=O)NC2CCCC2)c(OC)c1 (stereo not given) | -3% | 3.7µM* | i | i | -11% | -26%
CN(Cc1cnn(Cc2ccccc2)c1)C(=O)c1cccc(S(=O)(=O)N2CCOCC2)c1 | -11% | i | ? | 15µM* | -1% | -15%
NC(=O)NC(=O)COC(=O)c1ccc(Cl)c(S(=O)(=O)N(Cc2ccccc2)c2ccc(Cl)cc2)c1 | -5% | i | i | i | 0% | 14%
COc1ccc(CC(=O)N2N=C(c3ccncc3)CC2(O)C(F)(F)F)cc1 (stereo not given) | . | 5.2µM* | ? | i | 7% | 0%
SMILES | ATXN2 expr inh | KB-V1 MDR tox | S2 tox | KB-3-1 cytotox | HepG2 viability | TGFb inhibitor
O=S(=O)(Nc1nc2ccccc2nc1N1CCc2ccccc2C1)c1ccc(Cl)cc1 | 6% | 15µM* | i | 15µM* | -19% | -5%
O=C(NCc1ccccc1Cl)c1ccc(-n2cnc3cccnc32)cc1 | -4% | ? | i | i | -6% | 18%
Cc1nn(C(C)C)c(C)c1CN1CCC(C(=O)Nc2cccc(-c3cccc(F)c3)c2)CC1 | -36% | ? | i | ? | 11µM* | ?
COc1ccc(NC(=O)C2CCCCN2S(=O)(=O)c2ccc(F)cc2)cc1 (stereo not given) | -9% | i | i | i | 0% | -10%
Cc1cc(C)c2nc(NNC(=O)c3ccc(S(=O)(=O)N4CCCC(C)C4)cc3)sc2c1 (stereo not given) | -35% | i | i | 4.1µM* | -41% | ?
O=C(Nc1ccc(C(F)(F)F)cc1)c1cc(S(=O)(=O)NC2CCCCCC2)ccc1F | 32µM* | 18µM* | . | ? | 11µM* | ?
CC(C)CN(CC(C)C)C(=O)c1cccc(S(=O)(=O)N2CCc3ccccc32)c1 | ? | 10µM* | i | ? | -10% | ?
CCCCOCC(O)Cn1c(C)nc2ccccc21 (stereo not given) | 1% | ? | i | i | -1% | 0%
COc1ccccc1NC(=O)Cc1csc(NC(=S)Nc2ccc(C)cc2)n1 | -10% | 10µM* | i | ? | -41% | ?
CN(C)CCOc1cc(-c2cn[nH]c2)ccc1NC(=O)C1COc2ccccc2O1 (stereo not given) | -16% | . | . | . | . | .
CCOC(=O)c1ccccc1NC(=O)COC(=O)c1ccc(OCC(=O)N2CCOCC2)c(OCC)c1 | -3% | 2.6µM* | i | i | 3% | 7%
COc1ccccc1N(Cc1ccccc1)S(=O)(=O)c1cccc(C(=O)O)c1 | -10% | i | i | i | 8% | -10%
O=C(CCOc1ccccc1)N(Cc1cccnc1)c1nc2c(F)cccc2s1 | . | . | . | . | -99% | 16µM*
O=C(CCc1ccc(S(=O)(=O)N2CCOCC2)cc1)Nc1nc(COc2ccccc2)cs1 | ? | 2.9µM* | i | 5.2µM* | -19% | -21%
Cc1ccc[n+](CC(=O)/C=C2\N(C)c3ccccc3C2(C)C)c1 | -23% | ? | i | 7.3µM* | -3% | ?
COc1cc(-c2nc3ccc(C)cn3c2Nc2ccc(Cl)cc2)ccc1O | ? | i | 16µM* | i | 16µM* | ?
CN(CCNC(=O)C1CCC(=O)N(Cc2ccc(Cl)cc2)C1)CCc1ccccc1 (stereo not given) | -12% | . | i | . | -45% | -7%
